Reference: the supplement of paper PMC10849652
About 7,900 targets were measured; listed, in parts, are those with a hit and a random draw of the rest. About 0.6% of all pairs of compound and target were hits.

How the values were obtained:
Experiment in all cases: log2 fold change, soluble protein after heating vs DMSO (PISA); higher = thermal stabilisation; K562 cells, 10 uM, 30 min; active = over 0.2 and 3.5 SD of the protein, either way, in both replicates (recomputed)
[1] = compound: CS(=O)(=O)c1ccc(-c2cnc(N)c(C(=O)Nc3ccccc3)n2)cc1
Method in brief: (§1)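 Values are thermal stability changes relative to control samples and are taken from duplicates. They are stated as log2 fold changes. Before quantification by TMTpro 16plex LC-MS/MS with equalised channel sums, K562 cells at 2×10^6 cells/mL were treated with 10 μM compound for 30 min, heated in aliquots for 3 min across 48°C-58°C, pooled, extracted in PBS with 0.5% NP-40 at 4°C, and centrifuged at 21,000xg for 90 min to give the soluble supernatant.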

crizotinib = compound: C[C@@H](Oc1cc(-c2cnn(C3CCNCC3)c2)cnc1N)c1c(Cl)ccc(F)c1Cl [crizotinib]
Method in brief: as §1

[2] = compound: C[C@@H]1COCCN1C2=NC(=NC(=C2)C3(CC3)S(=O)(=O)C)C4=C5C=CNC5=CC=C4
Method in brief: as §1

[3] = compound: C[C@H](C1=CC=C(C=C1)C(=O)NC2=C3C=CNC3=NC=C2)N
Method in brief: as §1

duvelisib = compound: C[C@H](Nc1ncnc2nc[nH]c12)c1cc2cccc(Cl)c2c(=O)n1-c1ccccc1 [duvelisib]
Method in brief: as §1

gandotinib = compound: Cc1cc(Nc2cc(CN3CCOCC3)c3nc(C)c(Cc4ccc(Cl)cc4F)n3n2)n[nH]1 [gandotinib]
Method in brief: as §1

tozasertib = compound: Cc1cc(Nc2cc(N3CCN(C)CC3)nc(Sc3ccc(NC(=O)C4CC4)cc3)n2)n[nH]1 [tozasertib]
Method in brief: as §1

[4] = compound: Cc1cc(SCc2sc(-c3ccc(C(F)(F)F)cc3)nc2C)ccc1OCC(=O)O
Method in brief: as §1

doramapimod = compound: Cc1ccc(-n2nc(C(C)(C)C)cc2NC(=O)Nc2ccc(OCCN3CCOCC3)c3ccccc23)cc1 [doramapimod]
Method in brief: as §1

ispinesib = compound: Cc1ccc(C(=O)N(CCCN)[C@@H](c2nc3cc(Cl)ccc3c(=O)n2Cc2ccccc2)C(C)C)cc1 [ispinesib]
Method in brief: as §1

bafetinib = compound: Cc1ccc(NC(=O)c2ccc(CN3CC[C@H](N(C)C)C3)c(C(F)(F)F)c2)cc1Nc1nccc(-c2cncnc2)n1 [bafetinib]
Method in brief: as §1

[5] = compound: Cc1cccc(CC(=O)N2CCc3c2ccc(-c2cn(C)c4ncnc(N)c24)c3F)n1
Method in brief: as §1

nilotinib = compound: Cc1cn(-c2cc(NC(=O)c3ccc(C)c(Nc4nccc(-c5cccnc5)n4)c3)cc(C(F)(F)F)c2)cn1 [nilotinib]
Method in brief: as §1

[6] = compound: Cc1nc(Nc2n[nH]c3c2CN(C(=O)N[C@H](CN(C)C)c2ccccc2)C3(C)C)c2sccc2n1
Method in brief: as §1

dasatinib = compound: Cc1nc(Nc2ncc(C(=O)Nc3c(C)cccc3Cl)s2)cc(N2CCN(CCO)CC2)n1 [dasatinib]
Method in brief: as §1

[7] = compound: Cc1ncc(-c2ccnc(Nc3ccc(S(C)(=O)=O)cc3)n2)n1C(C)C
Method in brief: as §1

[8] = compound: Cn1cc(-c2ccc3c(c2)CCN3C(=O)Cc2cccc(C(F)(F)F)c2)c2c(N)ncnc21
Method in brief: as §1

[9] = compound: Cn1cc(-c2ccc3nnc(C(F)(F)c4ccc5ncccc5c4)n3n2)cn1
Method in brief: as §1

tipifarnib = compound: Cn1cncc1[C@@](N)(c1ccc(Cl)cc1)c1ccc2c(c1)c(-c1cccc(Cl)c1)cc(=O)n2C [tipifarnib]
Method in brief: as §1

mubritinib = compound: FC(F)(F)c1ccc(/C=C/c2nc(COc3ccc(CCCCn4ccnn4)cc3)co2)cc1 [mubritinib]
Method in brief: as §1

Measured: log2 fold change

ECPAS (UniProt Q5VYK3)
active: dasatinib -0.255
inactive: [1] 0 | crizotinib -0.18 | [2] 0.01 | [3] 0.081 | duvelisib 0.024 | gandotinib -0.115 | tozasertib 0.048 | [4] 0.099 | doramapimod -0.032 | ispinesib -0.016 | bafetinib 0.031 | [5] 0.105 | nilotinib -0.067 | [6] -0.038 | [7] 0.077 | [8] -0.011 | [9] -0.043 | tipifarnib -0.202 | mubritinib 0.021

DAB2 (UniProt P98082)
inactive: [1] -0.04 | crizotinib -0.099 | [2] 0.049 | [3] -0.052 | duvelisib -0.021 | gandotinib -0.021 | tozasertib -0.023 | [4] 0.069 | doramapimod 0.022 | ispinesib -0.091 | bafetinib -0.041 | [5] 0.085 | nilotinib -0.152 | [6] 0.002 | dasatinib -0.178 | [7] -0.098 | [8] 0.01 | [9] -0.007 | tipifarnib -0.042 | mubritinib -0.024

EPHX2 (UniProt P34913)
inactive: [1] 0.036 | crizotinib 0.169 | [2] 0.194 | [3] -0.019 | duvelisib 0.029 | gandotinib -0.018 | tozasertib 0.144 | [4] -0.032 | doramapimod -0.016 | ispinesib -0.01 | bafetinib 0.131 | [5] -0.097 | nilotinib 0.152 | [6] -0.029 | dasatinib -0.041 | [7] 0.073 | [8] 0.051 | [9] 0.016 | tipifarnib 0.065 | mubritinib 0.11

DHX36 (UniProt Q9H2U1)
inactive: [1] -0.071 | crizotinib -0.101 | [2] -0.062 | [3] 0.2 | duvelisib -0.029 | gandotinib 0.069 | tozasertib -0.047 | [4] 0.045 | doramapimod 0.051 | ispinesib -0.081 | bafetinib 0.065 | [5] 0.015 | nilotinib -0.066 | [6] 0.052 | dasatinib -0.01 | [7] 0.045 | [8] -0.076 | [9] -0.059 | tipifarnib 0.002 | mubritinib -0.128

DCAF13 (UniProt Q9NV06)
active: [2] -0.538
inactive: [1] -0.086 | crizotinib 0.067 | [3] 0.273 | duvelisib -0.105 | gandotinib 0.221 | tozasertib 0.007 | [4] -0.033 | doramapimod 0.173 | ispinesib -0.1 | bafetinib 0.178 | [5] 0 | nilotinib 0.006 | [6] 0.102 | dasatinib 0.077 | [7] -0.05 | [8] -0.249 | [9] -0.173 | tipifarnib 0.193 | mubritinib -0.106

DDX46 (UniProt Q7L014)
Chain of UniProt Q7L014 (Q7L014 whole entry, looked up): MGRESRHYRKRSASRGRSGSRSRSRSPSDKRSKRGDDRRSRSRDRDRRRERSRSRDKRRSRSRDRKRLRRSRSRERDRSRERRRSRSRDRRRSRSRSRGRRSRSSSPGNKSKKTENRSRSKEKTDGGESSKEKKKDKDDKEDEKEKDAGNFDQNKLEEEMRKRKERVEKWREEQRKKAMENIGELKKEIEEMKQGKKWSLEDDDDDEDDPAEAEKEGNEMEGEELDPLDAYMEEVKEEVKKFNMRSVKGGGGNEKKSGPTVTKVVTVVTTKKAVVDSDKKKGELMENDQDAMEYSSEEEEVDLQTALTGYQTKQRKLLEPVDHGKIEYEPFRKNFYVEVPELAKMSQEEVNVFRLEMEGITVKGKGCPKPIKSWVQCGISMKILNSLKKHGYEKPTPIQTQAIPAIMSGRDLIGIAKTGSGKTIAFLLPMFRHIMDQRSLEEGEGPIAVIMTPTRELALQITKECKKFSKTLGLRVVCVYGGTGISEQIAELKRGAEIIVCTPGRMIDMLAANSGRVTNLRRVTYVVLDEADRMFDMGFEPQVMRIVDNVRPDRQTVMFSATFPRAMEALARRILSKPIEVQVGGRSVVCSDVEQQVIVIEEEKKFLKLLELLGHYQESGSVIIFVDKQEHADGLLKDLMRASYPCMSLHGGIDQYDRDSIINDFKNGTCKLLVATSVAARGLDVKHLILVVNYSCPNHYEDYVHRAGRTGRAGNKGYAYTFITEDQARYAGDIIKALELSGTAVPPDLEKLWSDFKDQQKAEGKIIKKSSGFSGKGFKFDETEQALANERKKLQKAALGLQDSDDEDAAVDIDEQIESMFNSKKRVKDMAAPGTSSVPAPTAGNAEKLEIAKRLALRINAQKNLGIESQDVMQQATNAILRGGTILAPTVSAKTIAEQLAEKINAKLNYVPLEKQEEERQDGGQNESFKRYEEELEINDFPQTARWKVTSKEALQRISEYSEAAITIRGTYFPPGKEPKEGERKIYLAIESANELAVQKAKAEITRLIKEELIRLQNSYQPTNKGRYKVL
active: [6] -1.44 | mubritinib 0.604
inactive: [1] 0.12 | crizotinib 0.1 | [2] 0.185 | [3] -0.025 | duvelisib 0.144 | gandotinib -0.144 | tozasertib 0.109 | [4] 0.235 | doramapimod -0.087 | ispinesib 0.197 | bafetinib 0.196 | [5] 0.094 | nilotinib 0.271 | dasatinib -0.084 | [7] 0.1 | [8] 0.104 | [9] 0.102 | tipifarnib -0.113

EIF4G1 isoform 8 (UniProt Q04637)
Chain of UniProt Q04637 (Q04637 whole entry, looked up): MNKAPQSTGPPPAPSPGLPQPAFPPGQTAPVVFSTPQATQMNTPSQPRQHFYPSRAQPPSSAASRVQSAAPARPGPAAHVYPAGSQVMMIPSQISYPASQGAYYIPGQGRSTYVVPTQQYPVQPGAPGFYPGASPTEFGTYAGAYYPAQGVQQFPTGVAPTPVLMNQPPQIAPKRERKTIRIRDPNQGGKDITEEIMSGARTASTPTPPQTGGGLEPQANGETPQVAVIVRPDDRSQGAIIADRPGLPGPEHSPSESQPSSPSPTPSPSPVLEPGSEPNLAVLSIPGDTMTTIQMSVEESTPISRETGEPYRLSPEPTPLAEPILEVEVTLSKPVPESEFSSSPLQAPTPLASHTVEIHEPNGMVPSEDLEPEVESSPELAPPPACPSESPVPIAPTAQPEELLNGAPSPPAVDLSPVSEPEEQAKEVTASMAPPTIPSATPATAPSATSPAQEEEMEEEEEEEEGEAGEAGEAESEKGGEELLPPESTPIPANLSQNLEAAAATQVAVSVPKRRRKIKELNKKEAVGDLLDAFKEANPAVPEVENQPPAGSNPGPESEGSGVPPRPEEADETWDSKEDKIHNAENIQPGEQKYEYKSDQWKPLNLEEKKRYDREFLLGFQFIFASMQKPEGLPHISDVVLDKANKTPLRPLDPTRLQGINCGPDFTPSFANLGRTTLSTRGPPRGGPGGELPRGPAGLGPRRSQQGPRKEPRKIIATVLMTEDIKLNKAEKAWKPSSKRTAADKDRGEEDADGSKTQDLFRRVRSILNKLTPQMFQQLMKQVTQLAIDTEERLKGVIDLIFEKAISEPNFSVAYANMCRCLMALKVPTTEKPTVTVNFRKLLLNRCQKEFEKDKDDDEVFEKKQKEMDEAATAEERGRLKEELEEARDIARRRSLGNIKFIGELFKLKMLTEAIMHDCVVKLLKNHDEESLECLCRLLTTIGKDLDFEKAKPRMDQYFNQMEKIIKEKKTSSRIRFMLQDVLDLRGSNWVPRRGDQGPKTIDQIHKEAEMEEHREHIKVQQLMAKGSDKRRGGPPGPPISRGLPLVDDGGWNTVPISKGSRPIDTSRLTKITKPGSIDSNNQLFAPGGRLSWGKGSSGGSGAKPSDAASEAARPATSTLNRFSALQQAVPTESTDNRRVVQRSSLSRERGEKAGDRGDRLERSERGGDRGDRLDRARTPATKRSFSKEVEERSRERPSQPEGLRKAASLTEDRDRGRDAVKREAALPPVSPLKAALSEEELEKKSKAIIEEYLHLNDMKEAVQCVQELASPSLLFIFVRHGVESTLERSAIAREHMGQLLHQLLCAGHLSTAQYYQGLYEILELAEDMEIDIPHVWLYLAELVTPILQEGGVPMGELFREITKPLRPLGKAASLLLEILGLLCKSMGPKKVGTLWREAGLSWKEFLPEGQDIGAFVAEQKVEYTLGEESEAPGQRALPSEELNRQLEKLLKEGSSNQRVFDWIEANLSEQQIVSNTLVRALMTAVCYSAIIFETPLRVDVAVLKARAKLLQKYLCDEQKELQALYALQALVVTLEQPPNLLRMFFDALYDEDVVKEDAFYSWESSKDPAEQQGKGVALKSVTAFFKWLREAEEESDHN
inactive: [1] -0.21 | crizotinib -0.314 | [2] -0.206 | [3] 0.109 | duvelisib -0.1 | gandotinib -0.032 | tozasertib 0.008 | [4] 0.149 | doramapimod 0.032 | ispinesib -0.324 | bafetinib -0.002 | [5] 0.046 | nilotinib -0.223 | [6] -0.11 | dasatinib -0.157 | [7] -0.17 | [8] -0.155 | [9] -0.117 | tipifarnib -0.083 | mubritinib -0.071

CTSH (UniProt P09668)
Chain of UniProt P09668 (P09668 whole entry, looked up): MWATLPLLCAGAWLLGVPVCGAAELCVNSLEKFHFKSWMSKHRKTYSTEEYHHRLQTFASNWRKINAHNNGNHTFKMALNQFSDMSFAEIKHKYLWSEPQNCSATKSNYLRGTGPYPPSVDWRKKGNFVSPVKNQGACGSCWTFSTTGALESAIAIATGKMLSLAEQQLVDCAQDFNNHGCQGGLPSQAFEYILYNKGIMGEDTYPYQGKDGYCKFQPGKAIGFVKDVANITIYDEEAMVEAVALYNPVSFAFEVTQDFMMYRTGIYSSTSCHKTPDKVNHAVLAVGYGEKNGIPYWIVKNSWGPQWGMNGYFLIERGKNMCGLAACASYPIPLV
inactive: [1] 0.032 | [2] 0.074 | [3] -0.02 | duvelisib -0.034 | gandotinib 0.031 | tozasertib -0.068 | [4] -0.068 | doramapimod 0.023 | ispinesib -0.221 | bafetinib -0.071 | [5] -0.034 | nilotinib 0.166 | [6] 0.03 | dasatinib 0.084 | [7] -0.041 | [8] 0.055 | [9] 0.056 | tipifarnib 0.09 | mubritinib -0.063
active: crizotinib -0.249

DCAF10 (UniProt Q5QP82)
inactive: [1] 0.036 | crizotinib 0.007 | [2] 0.037 | [3] 0.017 | duvelisib -0.046 | gandotinib -0.15 | tozasertib 0.007 | [4] -0.098 | doramapimod 0.055 | ispinesib -0.059 | bafetinib -0.002 | [5] -0.069 | nilotinib -0.052 | [6] 0.041 | dasatinib 0.026 | [7] -0.047 | [8] 0.012 | [9] 0.007 | tipifarnib -0.054 | mubritinib -0.002

DIP2A (UniProt Q14689)
Chain of UniProt Q14689 (Q14689 whole entry, looked up): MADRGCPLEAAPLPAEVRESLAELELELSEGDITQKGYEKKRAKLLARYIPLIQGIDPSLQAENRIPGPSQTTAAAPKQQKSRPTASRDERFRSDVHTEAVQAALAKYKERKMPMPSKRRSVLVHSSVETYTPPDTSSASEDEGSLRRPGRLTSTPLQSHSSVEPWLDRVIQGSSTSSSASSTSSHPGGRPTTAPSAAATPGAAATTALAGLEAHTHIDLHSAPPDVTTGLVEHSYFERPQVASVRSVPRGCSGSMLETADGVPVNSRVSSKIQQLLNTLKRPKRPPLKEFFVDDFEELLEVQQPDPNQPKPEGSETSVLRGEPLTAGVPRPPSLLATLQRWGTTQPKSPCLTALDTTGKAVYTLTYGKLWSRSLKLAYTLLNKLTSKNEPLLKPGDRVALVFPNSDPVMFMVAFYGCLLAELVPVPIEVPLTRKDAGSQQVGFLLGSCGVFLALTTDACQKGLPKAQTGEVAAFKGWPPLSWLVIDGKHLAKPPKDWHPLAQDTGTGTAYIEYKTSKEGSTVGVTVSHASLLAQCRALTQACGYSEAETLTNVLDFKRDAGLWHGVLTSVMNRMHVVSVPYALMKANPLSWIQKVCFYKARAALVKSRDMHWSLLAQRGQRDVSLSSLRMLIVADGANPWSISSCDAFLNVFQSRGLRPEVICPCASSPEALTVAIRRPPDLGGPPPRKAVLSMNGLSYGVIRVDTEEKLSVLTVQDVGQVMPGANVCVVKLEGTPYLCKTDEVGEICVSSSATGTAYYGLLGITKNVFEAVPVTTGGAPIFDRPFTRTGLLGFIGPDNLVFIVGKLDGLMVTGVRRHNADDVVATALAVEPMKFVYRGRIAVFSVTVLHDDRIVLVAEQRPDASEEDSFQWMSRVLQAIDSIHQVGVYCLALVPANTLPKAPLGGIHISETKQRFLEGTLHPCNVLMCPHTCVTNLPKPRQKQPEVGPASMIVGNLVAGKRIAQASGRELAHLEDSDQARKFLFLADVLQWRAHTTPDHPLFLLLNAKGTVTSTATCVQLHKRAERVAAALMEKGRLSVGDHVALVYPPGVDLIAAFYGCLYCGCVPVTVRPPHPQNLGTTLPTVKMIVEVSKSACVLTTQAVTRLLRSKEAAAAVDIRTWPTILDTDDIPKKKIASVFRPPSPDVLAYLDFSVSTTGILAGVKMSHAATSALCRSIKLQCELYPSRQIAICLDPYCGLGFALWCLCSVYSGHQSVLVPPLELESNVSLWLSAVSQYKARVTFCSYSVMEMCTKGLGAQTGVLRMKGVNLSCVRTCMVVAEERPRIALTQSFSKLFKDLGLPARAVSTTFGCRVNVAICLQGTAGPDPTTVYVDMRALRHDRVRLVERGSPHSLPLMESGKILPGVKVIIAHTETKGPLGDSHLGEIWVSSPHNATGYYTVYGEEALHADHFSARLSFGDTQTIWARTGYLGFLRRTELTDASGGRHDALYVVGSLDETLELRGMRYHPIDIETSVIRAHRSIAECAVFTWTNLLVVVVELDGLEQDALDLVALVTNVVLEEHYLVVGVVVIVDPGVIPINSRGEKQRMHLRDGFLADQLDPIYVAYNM
inactive: [1] -0.094 | crizotinib 0.087 | [2] 0.159 | [3] -0.01 | duvelisib 0.071 | gandotinib 0.023 | tozasertib -0.077 | [4] 0.081 | doramapimod 0.141 | ispinesib 0.01 | bafetinib -0.005 | [5] -0.019 | nilotinib 0.005 | [6] -0.07 | dasatinib -0.04 | [7] 0.01 | [8] 0.043 | [9] -0.053 | tipifarnib 0.02 | mubritinib 0.002

DBT (UniProt P11182)
inactive: [1] -0.024 | crizotinib -0.01 | [2] -0.014 | [3] 0.054 | duvelisib 0.04 | gandotinib 0.005 | tozasertib 0.038 | [4] -0.042 | doramapimod 0.029 | ispinesib 0.009 | bafetinib 0.02 | [5] -0.037 | nilotinib 0.036 | [6] -0.014 | dasatinib -0.002 | [7] -0.033 | [8] -0.026 | [9] -0.03 | tipifarnib 0.011
active: mubritinib -0.207

CUTA isoform 2 (UniProt O60888)
Chain of UniProt O60888 (O60888 whole entry, looked up): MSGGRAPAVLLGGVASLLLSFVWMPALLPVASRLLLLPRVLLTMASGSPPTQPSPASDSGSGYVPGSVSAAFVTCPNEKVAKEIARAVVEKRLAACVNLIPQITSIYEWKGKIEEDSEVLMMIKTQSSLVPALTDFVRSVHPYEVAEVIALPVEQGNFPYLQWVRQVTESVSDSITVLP
inactive: [1] 0.073 | crizotinib -0.045 | [2] 0.021 | [3] -0.001 | duvelisib 0.01 | gandotinib 0.131 | tozasertib -0.05 | [4] -0.049 | doramapimod -0.019 | ispinesib 0.109 | bafetinib -0.148 | [5] 0.1 | nilotinib 0.016 | [6] 0.016 | dasatinib 0 | [7] -0.01 | [8] 0.07 | [9] 0.09 | tipifarnib 0.123 | mubritinib 0.028

EEF1G isoform 2 (UniProt P26641)
inactive: [1] 0.011 | crizotinib 0.015 | [2] -0.028 | [3] 0.006 | duvelisib -0.011 | gandotinib -0.061 | tozasertib 0.046 | [4] 0.061 | doramapimod -0.013 | ispinesib 0.061 | bafetinib 0.033 | [5] 0.083 | nilotinib -0.034 | [6] -0.03 | dasatinib -0.032 | [7] 0.045 | [8] -0.03 | [9] -0.05 | tipifarnib -0.124 | mubritinib 0.028

DNM2 (UniProt P50570)
inactive: [1] 0.017 | crizotinib -0.082 | [2] 0.062 | [3] -0.021 | duvelisib 0.05 | gandotinib -0.06 | tozasertib -0.071 | [4] 0.039 | doramapimod -0.039 | ispinesib -0.01 | bafetinib -0.035 | [5] 0 | nilotinib -0.054 | [6] -0.003 | dasatinib -0.099 | [7] 0 | [8] 0.075 | [9] 0.007 | tipifarnib -0.071 | mubritinib 0.017

EXOC4 (UniProt Q96A65)
inactive: [1] 0.003 | crizotinib -0.275 | [2] -0.099 | [3] 0.098 | duvelisib -0.028 | gandotinib -0.068 | tozasertib 0.041 | [4] 0.162 | doramapimod 0.016 | ispinesib -0.29 | bafetinib 0.012 | [5] 0.11 | nilotinib -0.068 | [6] -0.155 | dasatinib -0.15 | [7] -0.031 | [8] -0.026 | [9] 0.013 | tipifarnib -0.088 | mubritinib 0.078

CYFIP1 (UniProt Q7L576)
inactive: [1] 0.038 | crizotinib -0.029 | [2] 0.063 | [3] -0.042 | duvelisib 0.031 | gandotinib -0.079 | tozasertib 0 | [4] 0.038 | doramapimod -0.026 | ispinesib 0.031 | bafetinib -0.064 | [5] 0.002 | nilotinib -0.015 | [6] -0.064 | dasatinib -0.05 | [7] -0.024 | [8] 0.049 | [9] -0.006 | tipifarnib -0.011 | mubritinib 0.022
